# Laboratory results published in paper PMC7862700, “An all-to-all approach to the identification of sequence-specific readers for epigenetic DNA modifications on cytosine”.
# What was measured:
# Test in all cases: DAPPL (digital affinity profiling via proximity ligation, sequencing); 10 mM Tris-HCl pH 7.5, 50 mM NaCl, 1 mM DTT, 4% glycerol, room temperature, 30 min; GST-TFs on glutathione beads, 16-mer random dsDNA library, 0.1% formaldehyde crosslink after washing; high values mean tight binding
# FLI1 = target: T1, FLI1 (Homo sapiens, UniProt Q01543 1-452); conditions: protein: recombinant; tags: N-terminal GST; dsDNA, one strand shown
# T1 sequence: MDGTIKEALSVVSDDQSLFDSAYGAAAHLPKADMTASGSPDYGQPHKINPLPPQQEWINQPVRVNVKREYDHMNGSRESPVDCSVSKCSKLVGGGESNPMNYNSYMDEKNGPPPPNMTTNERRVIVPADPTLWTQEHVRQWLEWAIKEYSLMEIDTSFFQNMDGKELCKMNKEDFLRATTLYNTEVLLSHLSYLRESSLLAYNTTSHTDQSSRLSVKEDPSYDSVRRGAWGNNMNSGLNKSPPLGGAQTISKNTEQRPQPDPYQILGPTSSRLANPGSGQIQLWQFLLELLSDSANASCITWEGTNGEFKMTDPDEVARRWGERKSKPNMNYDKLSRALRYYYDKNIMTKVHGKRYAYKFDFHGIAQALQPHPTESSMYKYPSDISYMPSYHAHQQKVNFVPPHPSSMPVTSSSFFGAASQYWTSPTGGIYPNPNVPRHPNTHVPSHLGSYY
# Outline: (§1)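 A tag-only sample was pooled with DNA-barcoded human transcription factors that had been expressed in yeast as GST fusions and captured on glutathione beads. The pools were incubated for 30 min at room temperature with 200 nmole of a random double-stranded 16-mer DNA library in Tris/NaCl/DTT/glycerol buffer, then washed, crosslinked with 0.1% formaldehyde, proximity-ligated (BsaI/T4 ligase, 1 h, 37 °C), PCR-amplified and sequenced on an Illumina NextSeq500. Binding signal is each hexamer's read frequency for a factor divided by its frequency for the tag-only sample.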
# ELK1 = target: T2, ELK1 (Homo sapiens, UniProt P19419 1-428); conditions: protein: recombinant; tags: N-terminal GST; dsDNA, one strand shown
# T2 sequence: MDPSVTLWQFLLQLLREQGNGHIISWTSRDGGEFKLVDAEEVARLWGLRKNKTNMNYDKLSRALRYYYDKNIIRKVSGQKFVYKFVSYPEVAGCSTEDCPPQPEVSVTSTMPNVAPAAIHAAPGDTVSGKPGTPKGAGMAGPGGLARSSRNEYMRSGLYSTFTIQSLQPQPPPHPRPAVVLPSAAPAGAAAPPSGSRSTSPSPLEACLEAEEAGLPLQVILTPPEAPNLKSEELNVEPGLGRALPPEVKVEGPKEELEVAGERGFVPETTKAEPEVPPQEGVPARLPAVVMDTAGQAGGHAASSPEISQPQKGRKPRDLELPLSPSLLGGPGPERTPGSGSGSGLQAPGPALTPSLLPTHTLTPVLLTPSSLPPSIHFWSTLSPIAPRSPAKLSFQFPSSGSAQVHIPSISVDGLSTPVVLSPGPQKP
# Outline: as §1
# GABPA = target: T3, GABPA (Homo sapiens, UniProt Q06546 1-454); conditions: protein: recombinant; tags: N-terminal GST; dsDNA, one strand shown
# T3 sequence: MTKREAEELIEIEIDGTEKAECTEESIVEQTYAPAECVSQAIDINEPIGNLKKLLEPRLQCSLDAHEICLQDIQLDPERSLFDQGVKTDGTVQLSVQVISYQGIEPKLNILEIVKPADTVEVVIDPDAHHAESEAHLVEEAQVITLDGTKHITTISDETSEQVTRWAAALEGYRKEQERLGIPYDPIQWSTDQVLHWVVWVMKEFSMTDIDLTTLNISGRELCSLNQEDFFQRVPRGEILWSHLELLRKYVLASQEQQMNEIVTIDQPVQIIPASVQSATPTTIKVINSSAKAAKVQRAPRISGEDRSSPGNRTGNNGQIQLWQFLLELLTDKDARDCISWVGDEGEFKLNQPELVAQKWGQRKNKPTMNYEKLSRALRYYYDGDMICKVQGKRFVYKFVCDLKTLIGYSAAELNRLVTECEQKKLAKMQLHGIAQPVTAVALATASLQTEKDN
# Outline: as §1
# ERG = target: T4, ERG (Homo sapiens, UniProt P11308 1-479); conditions: protein: recombinant; tags: N-terminal GST; dsDNA, one strand shown
# T4 sequence: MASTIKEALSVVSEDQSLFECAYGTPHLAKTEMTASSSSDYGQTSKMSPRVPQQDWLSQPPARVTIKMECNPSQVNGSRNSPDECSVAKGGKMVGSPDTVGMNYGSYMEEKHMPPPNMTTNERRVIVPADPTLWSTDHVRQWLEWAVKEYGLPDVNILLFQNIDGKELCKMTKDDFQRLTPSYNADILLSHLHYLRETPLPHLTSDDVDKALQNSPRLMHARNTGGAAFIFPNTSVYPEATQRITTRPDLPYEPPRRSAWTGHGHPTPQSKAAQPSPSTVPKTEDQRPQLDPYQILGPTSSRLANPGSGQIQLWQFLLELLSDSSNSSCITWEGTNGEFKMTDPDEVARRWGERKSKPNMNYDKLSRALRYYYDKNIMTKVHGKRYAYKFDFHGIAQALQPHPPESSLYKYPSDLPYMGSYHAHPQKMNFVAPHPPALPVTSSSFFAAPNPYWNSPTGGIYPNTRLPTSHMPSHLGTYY
# Outline: as §1
# ELF1 = ELF1 (Homo sapiens, UniProt P32519 1-619); conditions: protein: recombinant; tags: N-terminal GST; dsDNA, one strand shown
# Sequence of ELF1 (P32519 whole entry): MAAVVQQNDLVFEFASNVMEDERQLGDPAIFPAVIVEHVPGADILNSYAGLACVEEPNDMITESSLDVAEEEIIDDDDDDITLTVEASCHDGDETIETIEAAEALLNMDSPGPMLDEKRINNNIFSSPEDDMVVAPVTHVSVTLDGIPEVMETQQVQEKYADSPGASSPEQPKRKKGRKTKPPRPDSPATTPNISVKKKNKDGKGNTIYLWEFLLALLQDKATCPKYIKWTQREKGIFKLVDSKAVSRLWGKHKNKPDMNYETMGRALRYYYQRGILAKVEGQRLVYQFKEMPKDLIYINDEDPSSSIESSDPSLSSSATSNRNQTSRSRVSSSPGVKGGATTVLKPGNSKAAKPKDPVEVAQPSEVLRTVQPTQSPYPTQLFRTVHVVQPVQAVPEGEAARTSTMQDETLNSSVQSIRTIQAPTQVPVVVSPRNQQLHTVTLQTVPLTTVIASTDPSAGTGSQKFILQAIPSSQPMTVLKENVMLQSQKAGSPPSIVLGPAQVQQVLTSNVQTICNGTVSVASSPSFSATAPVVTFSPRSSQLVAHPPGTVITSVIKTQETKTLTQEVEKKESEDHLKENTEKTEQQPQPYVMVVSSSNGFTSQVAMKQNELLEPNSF
# Outline: as §1
# EHF = target: T5, EHF (Homo sapiens, UniProt Q9NZC4 1-300); conditions: protein: recombinant; tags: N-terminal GST; dsDNA, one strand shown
# T5 sequence: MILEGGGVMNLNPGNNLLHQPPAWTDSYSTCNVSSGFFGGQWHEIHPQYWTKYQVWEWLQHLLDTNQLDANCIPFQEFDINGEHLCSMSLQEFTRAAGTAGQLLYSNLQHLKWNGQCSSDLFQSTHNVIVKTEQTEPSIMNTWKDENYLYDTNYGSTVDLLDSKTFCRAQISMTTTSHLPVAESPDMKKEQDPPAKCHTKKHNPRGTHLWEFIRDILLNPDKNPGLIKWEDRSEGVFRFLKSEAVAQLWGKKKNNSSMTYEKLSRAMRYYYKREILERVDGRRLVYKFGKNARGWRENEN
# Outline: as §1
# SPI1 = SPI1 (Homo sapiens, UniProt P17947 1-270); conditions: protein: recombinant; tags: N-terminal GST; dsDNA, one strand shown
# Outline: as §1
# SPIB = SPIB (Homo sapiens, UniProt Q01892 1-262); conditions: protein: recombinant; tags: N-terminal GST; dsDNA, one strand shown
# Sequence of SPIB (Q01892 whole entry): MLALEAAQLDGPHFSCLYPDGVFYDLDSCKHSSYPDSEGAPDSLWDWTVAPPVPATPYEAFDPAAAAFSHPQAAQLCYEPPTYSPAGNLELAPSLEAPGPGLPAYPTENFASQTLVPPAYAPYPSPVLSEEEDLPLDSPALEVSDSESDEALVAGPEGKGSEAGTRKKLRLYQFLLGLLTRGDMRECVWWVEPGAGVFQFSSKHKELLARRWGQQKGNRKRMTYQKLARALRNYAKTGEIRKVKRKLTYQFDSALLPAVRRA
# Outline: as §1
# ELK3 = target: T6, ELK3 (Homo sapiens, UniProt P41970 1-407); conditions: protein: recombinant; tags: N-terminal GST; dsDNA, one strand shown
# T6 sequence: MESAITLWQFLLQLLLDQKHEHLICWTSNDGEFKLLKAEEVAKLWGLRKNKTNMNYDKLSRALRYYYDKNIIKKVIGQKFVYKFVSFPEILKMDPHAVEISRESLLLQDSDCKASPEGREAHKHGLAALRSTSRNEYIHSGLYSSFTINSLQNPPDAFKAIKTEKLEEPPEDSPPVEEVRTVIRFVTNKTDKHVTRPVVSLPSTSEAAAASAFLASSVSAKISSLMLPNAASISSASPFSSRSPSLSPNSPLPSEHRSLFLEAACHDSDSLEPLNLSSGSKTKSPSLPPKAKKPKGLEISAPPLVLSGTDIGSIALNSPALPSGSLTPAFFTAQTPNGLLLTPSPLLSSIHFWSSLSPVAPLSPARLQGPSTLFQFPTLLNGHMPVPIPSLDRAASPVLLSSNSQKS
# Outline: as §1
# FEV = target: T7, FEV (Homo sapiens, UniProt Q99581 1-238); conditions: protein: recombinant; tags: N-terminal GST; dsDNA, one strand shown
# T7 sequence: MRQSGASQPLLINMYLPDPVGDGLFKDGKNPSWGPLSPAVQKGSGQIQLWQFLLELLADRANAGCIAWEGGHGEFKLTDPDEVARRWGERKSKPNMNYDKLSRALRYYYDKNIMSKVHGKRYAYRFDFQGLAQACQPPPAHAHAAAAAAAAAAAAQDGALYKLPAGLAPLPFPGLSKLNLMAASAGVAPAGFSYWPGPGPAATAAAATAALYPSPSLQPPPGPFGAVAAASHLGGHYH
# Outline: as §1
# ETV5 = ETV5 (Homo sapiens, UniProt P41161 1-510); conditions: protein: recombinant; tags: N-terminal GST; dsDNA, one strand shown
# Sequence of ETV5 (P41161 whole entry): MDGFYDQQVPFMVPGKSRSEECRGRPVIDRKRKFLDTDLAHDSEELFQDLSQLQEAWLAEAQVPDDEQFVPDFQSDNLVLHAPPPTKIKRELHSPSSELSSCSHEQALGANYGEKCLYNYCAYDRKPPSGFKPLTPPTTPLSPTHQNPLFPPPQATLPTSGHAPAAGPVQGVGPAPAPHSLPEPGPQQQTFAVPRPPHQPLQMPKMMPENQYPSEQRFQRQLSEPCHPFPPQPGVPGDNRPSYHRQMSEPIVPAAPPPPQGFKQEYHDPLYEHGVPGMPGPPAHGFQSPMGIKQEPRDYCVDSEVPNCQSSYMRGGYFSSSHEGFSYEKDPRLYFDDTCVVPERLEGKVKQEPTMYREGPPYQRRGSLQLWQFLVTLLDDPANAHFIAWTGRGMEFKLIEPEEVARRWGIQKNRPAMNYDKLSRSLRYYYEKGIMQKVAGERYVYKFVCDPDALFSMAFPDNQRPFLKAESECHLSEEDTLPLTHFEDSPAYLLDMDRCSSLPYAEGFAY
# Outline: as §1
# HSF1 = HSF1 (Homo sapiens, UniProt Q00613 1-529); conditions: protein: recombinant; tags: N-terminal GST; chain copies: 3; dsDNA, one strand shown
# Sequence of HSF1 (Q00613 whole entry): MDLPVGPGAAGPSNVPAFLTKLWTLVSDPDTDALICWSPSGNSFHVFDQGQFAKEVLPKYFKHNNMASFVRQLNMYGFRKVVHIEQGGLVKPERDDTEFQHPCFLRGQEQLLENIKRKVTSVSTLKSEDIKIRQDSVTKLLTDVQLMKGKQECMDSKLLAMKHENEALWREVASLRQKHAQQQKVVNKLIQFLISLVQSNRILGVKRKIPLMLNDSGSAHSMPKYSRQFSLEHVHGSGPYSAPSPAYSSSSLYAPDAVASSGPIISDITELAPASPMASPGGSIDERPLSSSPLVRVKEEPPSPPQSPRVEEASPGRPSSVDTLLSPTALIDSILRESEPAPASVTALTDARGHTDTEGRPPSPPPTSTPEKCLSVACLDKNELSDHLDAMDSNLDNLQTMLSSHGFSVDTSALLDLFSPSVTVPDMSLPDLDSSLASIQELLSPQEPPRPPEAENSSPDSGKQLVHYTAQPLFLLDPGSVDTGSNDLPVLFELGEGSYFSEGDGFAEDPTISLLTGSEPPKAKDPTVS
# Outline: as §1
# SPIC = target: T8, SPIC (Homo sapiens, UniProt Q8N5J4 1-248); conditions: protein: recombinant; tags: N-terminal GST; dsDNA, one strand shown
# T8 sequence: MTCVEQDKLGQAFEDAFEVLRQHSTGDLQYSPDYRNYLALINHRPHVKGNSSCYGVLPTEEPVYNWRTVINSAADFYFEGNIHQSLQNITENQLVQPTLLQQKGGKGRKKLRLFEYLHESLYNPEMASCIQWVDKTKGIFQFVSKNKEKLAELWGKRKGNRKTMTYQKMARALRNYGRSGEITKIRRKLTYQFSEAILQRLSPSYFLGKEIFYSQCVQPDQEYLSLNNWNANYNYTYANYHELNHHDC
# Outline: as §1
# ELF4 = ELF4 (Homo sapiens, UniProt Q99607 1-663); conditions: protein: recombinant; tags: N-terminal GST; dsDNA, one strand shown
# Sequence of ELF4 (Q99607 whole entry): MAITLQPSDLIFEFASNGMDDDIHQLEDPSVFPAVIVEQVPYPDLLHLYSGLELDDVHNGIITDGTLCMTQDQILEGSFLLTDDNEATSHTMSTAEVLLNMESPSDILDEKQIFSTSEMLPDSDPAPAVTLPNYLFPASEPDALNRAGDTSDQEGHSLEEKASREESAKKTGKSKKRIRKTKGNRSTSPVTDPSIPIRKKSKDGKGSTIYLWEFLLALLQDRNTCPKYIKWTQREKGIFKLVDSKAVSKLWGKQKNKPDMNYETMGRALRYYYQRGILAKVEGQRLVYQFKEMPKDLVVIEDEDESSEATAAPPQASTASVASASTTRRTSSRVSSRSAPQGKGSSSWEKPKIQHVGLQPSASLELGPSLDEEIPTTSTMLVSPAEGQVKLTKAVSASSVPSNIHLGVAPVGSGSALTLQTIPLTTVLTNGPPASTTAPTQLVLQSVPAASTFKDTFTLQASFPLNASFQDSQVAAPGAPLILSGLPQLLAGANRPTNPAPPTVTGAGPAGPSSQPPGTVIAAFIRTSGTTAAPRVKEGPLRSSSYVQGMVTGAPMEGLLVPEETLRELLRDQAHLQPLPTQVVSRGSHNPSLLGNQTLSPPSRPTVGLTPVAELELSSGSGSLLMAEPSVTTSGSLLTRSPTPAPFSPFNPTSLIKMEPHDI
# Outline: as §1
# ELK4 = target: T9, ELK4 (Homo sapiens, UniProt P28324-2 1-405); conditions: protein: recombinant; tags: N-terminal GST; dsDNA, one strand shown
# T9 sequence: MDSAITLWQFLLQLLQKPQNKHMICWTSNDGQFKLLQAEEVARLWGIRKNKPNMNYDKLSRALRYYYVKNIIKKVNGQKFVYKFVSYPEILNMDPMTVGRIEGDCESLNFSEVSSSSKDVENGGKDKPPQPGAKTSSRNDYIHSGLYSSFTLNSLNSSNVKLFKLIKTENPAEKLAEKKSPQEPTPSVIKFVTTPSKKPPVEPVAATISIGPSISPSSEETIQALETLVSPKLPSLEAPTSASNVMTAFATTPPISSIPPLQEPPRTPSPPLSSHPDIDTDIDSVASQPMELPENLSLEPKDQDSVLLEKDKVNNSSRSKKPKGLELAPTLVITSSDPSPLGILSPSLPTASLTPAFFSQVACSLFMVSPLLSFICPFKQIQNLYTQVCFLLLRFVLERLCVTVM
# Outline: as §1
# ETV2 = target: T10, ETV2 (Homo sapiens, UniProt O00321 1-342); conditions: protein: recombinant; tags: N-terminal GST; dsDNA, one strand shown
# T10 sequence: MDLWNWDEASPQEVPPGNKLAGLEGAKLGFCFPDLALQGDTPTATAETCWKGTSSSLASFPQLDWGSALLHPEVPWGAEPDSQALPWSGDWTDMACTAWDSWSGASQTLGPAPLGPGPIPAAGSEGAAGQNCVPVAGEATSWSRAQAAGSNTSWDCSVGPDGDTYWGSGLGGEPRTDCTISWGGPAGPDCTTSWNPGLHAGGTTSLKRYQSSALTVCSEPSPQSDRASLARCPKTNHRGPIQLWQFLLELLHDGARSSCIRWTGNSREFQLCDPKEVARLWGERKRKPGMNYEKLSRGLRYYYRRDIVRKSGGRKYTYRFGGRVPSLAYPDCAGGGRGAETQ
# Outline: as §1
# ELF3 = target: T11, ELF3 (Homo sapiens, UniProt P78545 1-371); conditions: protein: recombinant; tags: N-terminal GST; dsDNA, one strand shown
# T11 sequence: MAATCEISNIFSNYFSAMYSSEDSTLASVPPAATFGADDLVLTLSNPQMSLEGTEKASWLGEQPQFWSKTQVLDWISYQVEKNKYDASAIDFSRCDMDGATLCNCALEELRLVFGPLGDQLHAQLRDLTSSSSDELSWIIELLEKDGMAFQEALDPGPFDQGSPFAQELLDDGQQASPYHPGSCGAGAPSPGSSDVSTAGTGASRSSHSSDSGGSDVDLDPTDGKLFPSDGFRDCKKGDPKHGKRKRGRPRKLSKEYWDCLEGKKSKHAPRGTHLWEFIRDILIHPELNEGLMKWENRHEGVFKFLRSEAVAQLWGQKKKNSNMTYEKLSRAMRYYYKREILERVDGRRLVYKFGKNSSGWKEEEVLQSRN
# Outline: as §1
# ETV1 = ETV1 (Homo sapiens, UniProt P50549 1-477); conditions: protein: recombinant; tags: N-terminal GST; dsDNA, one strand shown
# Sequence of ETV1 (P50549 whole entry): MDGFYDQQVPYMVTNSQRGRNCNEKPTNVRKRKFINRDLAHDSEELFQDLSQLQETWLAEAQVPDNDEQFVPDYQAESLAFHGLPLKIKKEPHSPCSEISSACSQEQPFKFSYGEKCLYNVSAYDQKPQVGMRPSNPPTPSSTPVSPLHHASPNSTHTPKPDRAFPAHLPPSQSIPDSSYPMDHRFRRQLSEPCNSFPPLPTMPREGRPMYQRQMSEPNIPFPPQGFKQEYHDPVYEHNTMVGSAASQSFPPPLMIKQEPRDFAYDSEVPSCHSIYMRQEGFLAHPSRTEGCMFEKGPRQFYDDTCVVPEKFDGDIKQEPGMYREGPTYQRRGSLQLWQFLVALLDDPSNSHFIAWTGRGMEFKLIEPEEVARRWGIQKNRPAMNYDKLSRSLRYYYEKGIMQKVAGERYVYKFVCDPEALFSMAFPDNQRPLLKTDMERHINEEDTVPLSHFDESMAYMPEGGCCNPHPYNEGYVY
# Outline: as §1
sequence,measurement,setting,value
ATGCAC,binding signal,FLI1,"1.28 fold enrichment (6-mer frequency, TF over GST control)"
same,binding signal,ELK1,"1.33 fold enrichment (6-mer frequency, TF over GST control)"
same,binding signal,GABPA,"1.33 fold enrichment (6-mer frequency, TF over GST control)"
same,binding signal,ERG,"1.2 fold enrichment (6-mer frequency, TF over GST control)"
same,binding signal,ELF1,"1.3 fold enrichment (6-mer frequency, TF over GST control)"
same,binding signal,EHF,"1.21 fold enrichment (6-mer frequency, TF over GST control)"
same,binding signal,SPI1,"1.3 fold enrichment (6-mer frequency, TF over GST control)"
same,binding signal,SPIB,"1.34 fold enrichment (6-mer frequency, TF over GST control)"
same,binding signal,ELK3,"1.34 fold enrichment (6-mer frequency, TF over GST control)"
same,binding signal,FEV,"1.37 fold enrichment (6-mer frequency, TF over GST control)"
same,binding signal,ETV5,"1.28 fold enrichment (6-mer frequency, TF over GST control)"
same,binding signal,HSF1,"1.03 fold enrichment (6-mer frequency, TF over GST control)"
same,binding signal,SPIC,"1.19 fold enrichment (6-mer frequency, TF over GST control)"
same,binding signal,ELF4,"1.3 fold enrichment (6-mer frequency, TF over GST control)"
same,binding signal,ELK4,"1.36 fold enrichment (6-mer frequency, TF over GST control)"
same,binding signal,ETV2,"1.3 fold enrichment (6-mer frequency, TF over GST control)"
same,binding signal,ELF3,"1.36 fold enrichment (6-mer frequency, TF over GST control)"
same,binding signal,ETV1,"1.19 fold enrichment (6-mer frequency, TF over GST control)"
